# Reference: ChEMBL document CHEMBL2218924, “A broad activity screen in support of a chemogenomic map for kinase signalling research and drug discovery” (Biochem J, 2013)
# What was measured:
# [1] = target: Tyrosine-protein kinase Yes (Homo sapiens) (UniProt P07947); details: at 1 µM
# [2] = target: Tyrosine-protein kinase Yes (Homo sapiens) (UniProt P07947); details: at 10 µM
# [3] = target: Death-associated protein kinase 3 (Homo sapiens) (UniProt O43293); details: at 1 µM
# [4] = target: RAF proto-oncogene serine/threonine-protein kinase (Homo sapiens) (UniProt P04049); details: at 1 µM
# [5] = target: RAF proto-oncogene serine/threonine-protein kinase (Homo sapiens) (UniProt P04049); details: at 10 µM
# [6] = target: Mast/stem cell growth factor receptor Kit (Homo sapiens) (UniProt P10721); details: at 1 µM
# [7] = target: Mast/stem cell growth factor receptor Kit (Homo sapiens) (UniProt P10721); details: at 10 µM
# [8] = target: T1, Tyrosine-protein kinase ZAP-70 (Homo sapiens) (UniProt P43403); details: at 10 µM
# T1 sequence (whole entry): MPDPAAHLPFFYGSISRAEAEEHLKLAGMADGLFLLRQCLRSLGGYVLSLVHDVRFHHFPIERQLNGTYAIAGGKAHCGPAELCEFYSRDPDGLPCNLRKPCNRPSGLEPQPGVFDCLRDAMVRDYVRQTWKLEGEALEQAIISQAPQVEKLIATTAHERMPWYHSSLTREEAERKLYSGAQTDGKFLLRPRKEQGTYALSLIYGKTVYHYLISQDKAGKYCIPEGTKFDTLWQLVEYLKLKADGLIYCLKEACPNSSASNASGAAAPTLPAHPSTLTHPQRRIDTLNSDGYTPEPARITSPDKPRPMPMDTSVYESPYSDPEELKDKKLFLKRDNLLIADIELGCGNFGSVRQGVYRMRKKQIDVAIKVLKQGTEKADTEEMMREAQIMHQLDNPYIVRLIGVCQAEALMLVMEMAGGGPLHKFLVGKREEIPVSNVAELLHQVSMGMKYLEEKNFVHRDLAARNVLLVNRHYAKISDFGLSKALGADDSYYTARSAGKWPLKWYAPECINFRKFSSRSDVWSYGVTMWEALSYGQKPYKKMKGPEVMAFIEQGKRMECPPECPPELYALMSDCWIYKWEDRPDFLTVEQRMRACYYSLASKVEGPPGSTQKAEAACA
# Mast/stem cell growth factor receptor Kit (Homo sapiens), sequence (P10721 whole entry): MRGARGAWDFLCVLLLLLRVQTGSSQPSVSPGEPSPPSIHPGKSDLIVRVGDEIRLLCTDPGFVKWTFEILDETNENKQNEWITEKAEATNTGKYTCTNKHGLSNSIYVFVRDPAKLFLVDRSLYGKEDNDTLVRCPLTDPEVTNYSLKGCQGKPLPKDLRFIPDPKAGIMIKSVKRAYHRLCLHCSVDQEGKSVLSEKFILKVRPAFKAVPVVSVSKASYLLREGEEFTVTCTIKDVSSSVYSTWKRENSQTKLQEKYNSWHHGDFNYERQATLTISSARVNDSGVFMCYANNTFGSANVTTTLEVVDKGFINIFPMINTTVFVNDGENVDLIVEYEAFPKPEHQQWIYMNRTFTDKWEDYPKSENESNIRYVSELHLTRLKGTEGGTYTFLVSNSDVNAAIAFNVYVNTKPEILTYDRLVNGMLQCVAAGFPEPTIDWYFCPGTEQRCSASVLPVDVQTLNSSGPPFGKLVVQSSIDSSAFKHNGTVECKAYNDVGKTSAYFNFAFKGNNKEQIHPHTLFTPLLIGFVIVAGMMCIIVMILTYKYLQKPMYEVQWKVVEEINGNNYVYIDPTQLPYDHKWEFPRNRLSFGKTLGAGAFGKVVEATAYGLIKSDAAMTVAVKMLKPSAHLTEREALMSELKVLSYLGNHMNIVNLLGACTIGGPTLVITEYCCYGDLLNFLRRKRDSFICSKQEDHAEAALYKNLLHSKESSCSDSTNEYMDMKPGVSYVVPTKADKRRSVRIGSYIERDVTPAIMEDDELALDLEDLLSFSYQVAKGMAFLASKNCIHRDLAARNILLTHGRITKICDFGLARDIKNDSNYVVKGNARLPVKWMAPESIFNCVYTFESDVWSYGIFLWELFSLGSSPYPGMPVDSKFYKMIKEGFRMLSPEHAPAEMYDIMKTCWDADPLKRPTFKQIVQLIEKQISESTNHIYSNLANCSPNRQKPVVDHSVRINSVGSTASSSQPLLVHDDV
# RAF proto-oncogene serine/threonine-protein kinase (Homo sapiens), sequence (P04049 whole entry): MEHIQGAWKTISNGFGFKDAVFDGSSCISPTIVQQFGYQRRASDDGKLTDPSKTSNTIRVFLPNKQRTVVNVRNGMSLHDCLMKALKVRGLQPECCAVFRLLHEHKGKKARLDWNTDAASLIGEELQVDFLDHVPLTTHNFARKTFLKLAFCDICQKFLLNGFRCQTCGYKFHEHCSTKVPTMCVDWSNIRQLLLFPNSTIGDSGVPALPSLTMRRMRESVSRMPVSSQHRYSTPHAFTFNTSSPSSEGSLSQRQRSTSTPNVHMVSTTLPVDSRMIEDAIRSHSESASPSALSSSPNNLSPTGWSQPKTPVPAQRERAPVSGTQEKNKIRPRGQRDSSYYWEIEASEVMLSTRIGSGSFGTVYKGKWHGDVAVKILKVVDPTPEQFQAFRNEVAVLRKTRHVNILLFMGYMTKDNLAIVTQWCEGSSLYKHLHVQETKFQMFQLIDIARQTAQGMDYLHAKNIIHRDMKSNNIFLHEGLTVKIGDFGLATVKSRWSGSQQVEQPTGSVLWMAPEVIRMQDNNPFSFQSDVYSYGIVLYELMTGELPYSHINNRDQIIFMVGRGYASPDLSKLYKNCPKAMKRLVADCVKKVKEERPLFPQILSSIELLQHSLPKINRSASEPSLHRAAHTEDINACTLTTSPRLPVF
# Tyrosine-protein kinase Yes (Homo sapiens), sequence (P07947 2-543 limits assumed): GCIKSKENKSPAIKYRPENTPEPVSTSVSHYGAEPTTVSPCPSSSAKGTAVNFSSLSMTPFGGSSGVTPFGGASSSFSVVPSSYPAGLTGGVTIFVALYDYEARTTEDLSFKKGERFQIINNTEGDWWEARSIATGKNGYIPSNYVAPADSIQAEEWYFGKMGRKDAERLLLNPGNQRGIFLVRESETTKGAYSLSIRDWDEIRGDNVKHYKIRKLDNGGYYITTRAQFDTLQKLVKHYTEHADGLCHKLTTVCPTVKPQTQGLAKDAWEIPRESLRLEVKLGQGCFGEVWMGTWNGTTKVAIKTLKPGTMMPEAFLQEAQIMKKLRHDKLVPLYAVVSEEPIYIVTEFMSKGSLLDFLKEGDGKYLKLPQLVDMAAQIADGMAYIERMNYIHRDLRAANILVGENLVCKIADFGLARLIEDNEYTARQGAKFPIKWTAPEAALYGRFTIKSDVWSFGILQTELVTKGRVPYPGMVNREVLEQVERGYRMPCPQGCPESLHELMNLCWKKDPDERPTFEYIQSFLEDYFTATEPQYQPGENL
# Death-associated protein kinase 3 (Homo sapiens), sequence (O43293 whole entry, looked up): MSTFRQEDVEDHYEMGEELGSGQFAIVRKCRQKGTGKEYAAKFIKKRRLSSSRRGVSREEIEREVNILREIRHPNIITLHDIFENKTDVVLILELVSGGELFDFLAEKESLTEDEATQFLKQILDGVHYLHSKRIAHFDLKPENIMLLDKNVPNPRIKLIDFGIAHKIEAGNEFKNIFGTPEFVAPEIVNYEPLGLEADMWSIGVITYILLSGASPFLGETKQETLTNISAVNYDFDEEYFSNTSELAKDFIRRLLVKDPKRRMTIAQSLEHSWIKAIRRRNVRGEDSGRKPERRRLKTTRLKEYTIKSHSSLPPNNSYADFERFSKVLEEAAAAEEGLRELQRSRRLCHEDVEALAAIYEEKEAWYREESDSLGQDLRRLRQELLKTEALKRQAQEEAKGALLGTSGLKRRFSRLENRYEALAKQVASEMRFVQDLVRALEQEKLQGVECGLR
compound,measurement,setting,value
CC(C)[C@H](CO)Nc1nc(Nc2cccc(Cl)c2)c2ncn(C(C)C)c2n1,residual activity,[1],4%
same,residual activity,[2],0%
same,residual activity,[3],96%
same,residual activity,[4],73%
same,residual activity,[5],43%
same,residual activity,[6],117%
same,residual activity,[7],98%
O=c1cc(N2CCOCC2)oc2c1ccc1ccccc12,residual activity,[8],93%
CN[C@@H]1C[C@H]2O[C@@](C)([C@@H]1OC)n1c3ccccc3c3c4c(c5c6ccccc6n2c5c31)C(=O)NC4,residual activity,[4],109%
CC(C)(C)c1cc(C=C(C#N)C#N)cc(Br)c1O,residual activity,[4],99%
same,residual activity,[6],113%
same,residual activity,[7],102%
